tim23-1 inh: growth inhibitors of tim23-1 mutant yeast, primary screen, luminescence, uHTS | S. cerevisiae tim23-1 growth, BacTiter-Glo luminescence, 24 h | inhibition, % at 20 µM | 330,000 tested, 1.3% active;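 active means growth inhibition of the mutant yeast at or above 50%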;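 further: temperature-sensitive mutant grown at 25 °C; plate controls were DMSO-treated mutant yeast for no effect and medium wells lacking yeast for full effect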
tim10-1 inh: growth inhibitors of tim10-1 mutant yeast, primary screen, luminescence, uHTS. S. cerevisiae tim10-1 ts strain growth, BacTiter-Glo, 24 h. 330,000 tested, 2.2% active. AID 463190, 2010. inhibition, % at 20 µM;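 active means inhibition of at least 40%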;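 further: mutant grown at 25 °C; 0% = DMSO wells with yeast and 100% = wells holding no yeast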
TIM10 inh: growth inhibitors of isogenic TIM10 control yeast, primary screen, counter-screen for tim10-1 yeast inhibitor project, luminescence, uHTS; S. cerevisiae TIM10 strain growth, BacTiter-Glo luminescence, 24 h; inhibition, % at 10 µM; 330,000 tested, 1.4% active; AID 463195, 2010;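 active means inhibition of 40% or more at the single tested concentration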;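 further: wild-type TIM10 isogenic control strain grown at permissive 25 °C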
SKKanGAS inh: S. pyogenes SKKanGAS growth inhibitors in kanamycin, primary screen, streptokinase expression inhibitor project, SKKanGAS strain, BacTiter-Glo luminescence; 6 h; inhibition, % at 7.5 µM; 300,000 tested, 1.3% active;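 active means mean replicate score, as percent of positive control median, at least 50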;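 further: strain carries kanamycin resistance gene driven by streptokinase promoter and grows in 40 µg/ml kanamycin; loss of luminescence reflects streptokinase promoter inhibition or plain growth inhibition; 0% = median of DMSO wells and 100% = positive control at its reference dose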
PfHsp90 yeast 2: growth inhibition of PfHsp90-expressing yeast, primary screen, antimalarial PfHsp90 inhibitor project, S. cerevisiae, BacTiter-Glo luminescence, single point, set 2 | BacTiter-Glo ATP, 48 h; yeast lacking PDR1 and PDR3 efflux regulators | AID 504621, 2011 | inhibition, % at 9.4 µM | 310,000 tested, 0.32% active;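 active means every replicate shows inhibition above about 80%, whatever the replicate mean, limit read from the data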;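 further: 0% = DMSO neutral controls and 100% = 20 µM radicicol positive controls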
Calb FLC: C. albicans growth inhibition with fluconazole, primary screen, CaCi-2 strain, Alamar Blue fluorescence; C. albicans CaCi-2 (fluconazole-resistant clinical isolate) + fluconazole, 48 h; 300,000 tested, 0.57% active; growth inhibition, % (test concentration not listed); AID 1979, 2009;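 active means growth inhibition above about 58% in most replicates, limit read from the data, passing the limit was not always enough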;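 further: all wells also contain fluconazole at 8 µg/ml as a sub-toxic cotreatment; 0% = median of DMSO wells and 100% = median of geldanamycin control wells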
tim10-1 conf: growth inhibitors of tim10-1 mutant yeast, confirmation, single concentration, luminescence, S. cerevisiae; shares compounds with tim10-1 inh; S. cerevisiae tim10-1 ts strain growth, BacTiter-Glo, 24 h; inhibition, % at 20 µM; 7,400 tested, 56% active; AID 463213, 2010;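 active means inhibition of yeast growth at or above a set limit in either of two repeat tests at 20 µM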;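 further: tim10-1 mutant grown at permissive 25 °C to find synthetic lethal compounds; 0% = DMSO yeast wells and 100% = medium wells without yeast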
Numbers without * were called inactive. An excerpt weighted towards active compounds, which were near 4.7% of everything screened.

`O=C(NC(=S)N1CCCCCC1)c1ccc(Cl)cc1Cl` gave tim23-1 inh 45, tim10-1 inh 48*, TIM10 inh 39, SKKanGAS inh 23, PfHsp90 yeast 2 -6, Calb FLC 8 and tim10-1 conf 30*.
Nc1nc(SCC(=O)Nc2cc(Cl)c(Cl)cc2Cl)n[nH]1 was read as tim23-1 inh -4, tim10-1 inh 2 and TIM10 inh 1.
For O=C(CSc1ncnc2sc3c(c12)CCCCC3)NCc1ccco1 the results were tim23-1 inh 40, tim10-1 inh 47*, TIM10 inh 27, SKKanGAS inh 8, PfHsp90 yeast 2 3, Calb FLC -3 and tim10-1 conf 34*.
O=C(Cc1ncc(C(F)(F)F)cc1Cl)N1CCN(c2cccc(Cl)c2)CC1 was read as tim23-1 inh 7, tim10-1 inh 43*, TIM10 inh 0, SKKanGAS inh -2, PfHsp90 yeast 2 -3, Calb FLC 9 and tim10-1 conf 9.
Screening COc1ccc(/C=C2\CCCC3C2=NC(=S)NC3c2ccc(OC)cc2)cc1 (stereo not given) returned tim23-1 inh 50, tim10-1 inh 46*, TIM10 inh 24, SKKanGAS inh 13, PfHsp90 yeast 2 -8, Calb FLC 4 and tim10-1 conf 28.
Screening COc1cccc(OC)c1-c1nn2c(-c3ccco3)nnc2s1 returned tim23-1 inh 22, tim10-1 inh 45*, TIM10 inh 20, SKKanGAS inh -3, PfHsp90 yeast 2 10, Calb FLC 34 and tim10-1 conf 31*.
For O=C1CN(c2nc(-c3cccnc3)nc3sc4c(c23)CCCC4)CCN1 the results were tim23-1 inh -78, tim10-1 inh 42*, TIM10 inh 30, SKKanGAS inh 10, Calb FLC 4 and tim10-1 conf 15.
O=C(Nc1ccc(N2CCN(C(=O)c3ccccc3)CC2)c(Cl)c1)c1ccc(Br)o1 was read as tim23-1 inh 43, tim10-1 inh 48*, TIM10 inh 33, SKKanGAS inh 8, Calb FLC -22 and tim10-1 conf 39*.
COc1ccc2oc(=O)c(-c3csc(Nc4cccc(O)c4)n3)cc2c1 was read as tim23-1 inh 35, tim10-1 inh 45*, TIM10 inh 35, SKKanGAS inh 27, PfHsp90 yeast 2 103*, Calb FLC -17 and tim10-1 conf 37*.
COc1ccc(-n2nnnc2SCC(=O)NC(=O)Nc2ccc3c(c2)OCCO3)cc1 was read as tim23-1 inh -13, tim10-1 inh -3, TIM10 inh -14 and PfHsp90 yeast 2 -3.
`Cc1cc2c(sc3c(C)ccc(C)c32)c(C)n1` gave tim23-1 inh 45, tim10-1 inh 48*, TIM10 inh 14, SKKanGAS inh -11, PfHsp90 yeast 2 -6, Calb FLC -30 and tim10-1 conf 18.
Screening Cc1ccc2nc(-c3ccccc3)nn2c1 returned PfHsp90 yeast 2 4.
Screening COc1cc(/C=C(\C#N)C(=O)NCc2cccs2)ccc1O returned tim23-1 inh 30, tim10-1 inh 42*, TIM10 inh 28, SKKanGAS inh 3, PfHsp90 yeast 2 -10, Calb FLC 3 and tim10-1 conf 28.
For CC(=O)Nc1ccc(Oc2nc(-c3cccnc3)nc3sc4c(c23)CCCC4)cc1 the results were tim23-1 inh 1, tim10-1 inh 2, TIM10 inh 4, SKKanGAS inh -7, PfHsp90 yeast 2 0 and Calb FLC -7.
Screening O=C(NC1CCCC1)C(c1ccc(F)cc1)N(Cc1ccc(F)cc1)C(=O)CCl (stereo not given) returned tim23-1 inh 41, tim10-1 inh 57*, TIM10 inh 36, SKKanGAS inh -7, PfHsp90 yeast 2 9, Calb FLC -13 and tim10-1 conf 33*.
Cc1nn(-c2ccc(F)cc2F)c2c1-c1nc(N3CCCC3)ncc1CC2 was read as tim23-1 inh 28, tim10-1 inh 45*, TIM10 inh 35, SKKanGAS inh -7, PfHsp90 yeast 2 -14, Calb FLC 17 and tim10-1 conf 20.
`CCN1C(=NCCc2cccs2)N[C@@H](c2cccs2)C(C(=O)OC)=C1C` gave tim23-1 inh 14, tim10-1 inh 16, TIM10 inh 7, SKKanGAS inh 2, PfHsp90 yeast 2 -9 and Calb FLC -19.
For COc1ccc(/C=C/C(=O)c2cc3cccc(OC)c3oc2=O)cc1 the results were tim23-1 inh 23, tim10-1 inh 43*, TIM10 inh 10, SKKanGAS inh 7, PfHsp90 yeast 2 5, Calb FLC 16 and tim10-1 conf 10.
For Cc1c(OCC(=O)NCCN2CCOCC2)ccc2c3c(c(=O)oc12)CCC3 the results were tim23-1 inh -1, tim10-1 inh 2, TIM10 inh 8, SKKanGAS inh 7, PfHsp90 yeast 2 -19 and Calb FLC 4.
Cc1ccn2cc(-c3cccc(S(=O)(=O)N4CC(C)OC(C)C4)c3)nc2c1 (stereo not given) was read as tim23-1 inh 30, tim10-1 inh 41*, TIM10 inh 13, SKKanGAS inh -1, PfHsp90 yeast 2 -25, Calb FLC -2 and tim10-1 conf 8.
O=C(C1CCN(S(=O)(=O)c2cccc3nsnc23)CC1)N1CC=C(c2ccccc2)CC1 was read as tim23-1 inh 10, tim10-1 inh 43*, TIM10 inh 12, SKKanGAS inh 4, PfHsp90 yeast 2 10, Calb FLC 8 and tim10-1 conf 21.
For O=C(Cc1ccc(Cl)cc1)Nc1ccccc1C(=O)N1CCCCC1 the results were tim23-1 inh 15, tim10-1 inh 18, TIM10 inh -11, SKKanGAS inh 0, PfHsp90 yeast 2 -12 and Calb FLC -1.
CCOC(=O)C1CCN(C(=O)CN(Cc2ccc(Cl)cc2)S(C)(=O)=O)CC1 was read as tim23-1 inh 9, tim10-1 inh 97*, TIM10 inh 13, SKKanGAS inh -4, PfHsp90 yeast 2 -18, Calb FLC 4 and tim10-1 conf 1.

Source: PubChem BioAssay (several laboratories)
